According to PubChem BioAssay (Tox21):
Records with an inconclusive call do not appear. A number with no mark means an inactive call. Activity calls are given as the source filed them. Calls follow the shape of the full dose curve. Peptide text beside a SMILES is read from it.

These molecules were tested against Muscarinic acetylcholine receptor M1 (Homo sapiens) (UniProt P11229) (assay: Cholinergic receptor muscarinic 1 (CHRM1) small molecule antagonists, cell-based qHTS assay (AID 1963588; also: nearly all actives have a fitted effect of over 40% in size)). Details: CHRM1-CHO antagonist mode, calcium flux fluorescence; series mostly up to 61.5 µM; activity, negative = inhibition: at the top concentration.
Description: National Center for Advancing Translational Sciences [NCATS]
Division of Preclinical Innovation [DPI]
U.S. Environmental Protection Agency [EPA]
National Institutes of Environmental Health Sciences [NIEHS]
National Toxicology Program [NTP]
U.S. Food and Drug Administration [FDA]
The CHRM1 is a muscarinic receptor. This receptor plays a crucial role in learning and memory processes and has long been identified as a promising therapeutic target for the improvement of cognitive decline in Alzheimer's disease (AD). The CHRM1-CHO cell line stably expressing human muscarinic acetylcholine receptor M1 (CHRM1) can be used for screening agonists and antagonists of interactions between CHRM1 and its ligands. The CHRM1-CHO Calcium Flux Assay is a homogeneous fluorescence-based assay for detecting the intracellular calcium level using FDSS kinetic plate reader system.
Tox21 Assay Protocol Summary:
CHRM1-CHO cells were dispensed at 1000 cells/3uL/well in 1536-well black-clear bottom plates using a Multidrop Dispenser. After the assay plates were incubated at a 37 C/5% CO2 incubator for 18 h, 3 uL of Dye Loading Buffer was transferred to the assay plate by a Flying Reagent Dispenser. The assay plates were incubated at 37 C for 1h. For antagonist mode, 23 nL of compounds dissolved in DMSO, positive controls or DMSO only was transferred to the assay plate by a pin tool. After 5 min incubation at room temperature, 1.5 uL of acetylcholine at 50nM was added to each well. The fluorescence intensity in the plates was measured using FDSS 7000EX kinetic plate reader for 3 min at 1 sec intervals. Each test compound was measured at 15 concentrations in three independent runs.
% is scaled to controls: 0 for no effect and ±100 for the full control effect; potency is read from the fitted curve at half-maximal effect.

Muscarinic acetylcholine receptor M1 (Homo sapiens), sequence (P11229 whole entry, looked up): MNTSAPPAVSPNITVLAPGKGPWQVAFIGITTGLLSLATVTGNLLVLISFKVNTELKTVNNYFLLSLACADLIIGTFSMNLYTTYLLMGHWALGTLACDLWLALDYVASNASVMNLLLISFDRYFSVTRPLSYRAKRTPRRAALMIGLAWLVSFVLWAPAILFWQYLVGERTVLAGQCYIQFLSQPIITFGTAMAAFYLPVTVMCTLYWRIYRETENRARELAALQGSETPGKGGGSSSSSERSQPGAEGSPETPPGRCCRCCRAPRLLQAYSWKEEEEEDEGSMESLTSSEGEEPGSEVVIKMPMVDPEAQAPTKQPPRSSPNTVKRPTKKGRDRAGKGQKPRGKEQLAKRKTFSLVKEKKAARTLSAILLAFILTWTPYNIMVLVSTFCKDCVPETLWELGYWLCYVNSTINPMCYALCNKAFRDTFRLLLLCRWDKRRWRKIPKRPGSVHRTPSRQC

SMILES	activity, negative = inhibition	Potency
ClC(Cl)C(Cl)(Cl)Cl	-0.68%	
CC(C)(C)c1ccc(OP(=O)(Oc2ccccc2)Oc2ccccc2)cc1	13%	
OCCBr	2.1%	
O=c1[nH]c(Cl)c(Cl)cc1Cl	9.19%	
Cc1nnc2n1-c1sc(CCC(=O)N3CCOCC3)cc1C(c1ccccc1Cl)=NC2	-16.5% [at 28.3 µM]	
Oc1c(Cl)c(Cl)cc(Cl)c1Cl	9.2%	
CC(O)C#N (stereo not given)	-1.23%	
CC(C)[C@H](C(=O)O[C@H](C#N)c1cccc(Oc2ccccc2)c1)c1ccc(Cl)cc1	-11.8%	
CC(=O)N[C@@H](CO)C(=O)N[C@@H](CC(=O)O)C(=O)N[C@@H](CCCCN)C(=O)N1CCC[C@H]1C(=O)O (Ac-SDKP-OH)	6.82% [at 28.3 µM]	
CCCN1CCC[C@@H]2Cc3[nH]ncc3C[C@H]21	-2.1% [at 28.3 µM]	
CCCN(CCC)C(=O)Cc1c(-c2ccc(Cl)cc2)nc2ccc(Cl)cn12	2.07% [at 28.3 µM]	
CC(C)N(Cc1ccccc1)C(=O)C(C)(C)C	-11.1%	
Cn1[nH]nnc1=S	-22.3%	
CNN	-15.3%	
Cc1c(COC(=O)[C@@H]2[C@H](/C=C(\Cl)C(F)(F)F)C2(C)C)cccc1-c1ccccc1		inactive
C/C=C/C=O	0.596%	
CCC(C)(C)c1cc(-n2nc3ccccc3n2)c(O)c(C(C)(C)CC)c1		0.0956 µM (active)
CC1(C)C(C(=O)OC(C#N)c2cccc(Oc3ccccc3)c2)C1(C)C (stereo not given)		inactive
CC(Cc1ccc(OCC(=O)O)cc1)NCC(O)c1csc(C(F)(F)F)n1 (stereo not given)	17.6%	
Fc1ccc(C(OCCN2CCN(CCCc3ccccc3)CC2)c2ccc(F)cc2)cc1	-25.7% [at 28.3 µM]	

SMILES	activity, negative = inhibition	Potency
COP(N)(=S)Oc1ccccc1C(=O)OC(C)C (stereo not given)	15.1%	
C=CC[C@]1(O)CC[C@H]2[C@@H]3CCC4=CC(=O)CCC4=C3C=C[C@@]21C	-18% [at 28.3 µM]	
CCOP(=S)(OCC)SCSCC	27.2%	
Clc1ccc(-c2ccccc2)cc1	-1.39%	
CC(=O)/C=C/c1ccc2c(c1)OCO2	-13.5%	
[CH3][Hg][Cl]	-14.7%	
C[As+](C)(C)CC(=O)[O-]	11.4%	
CC(=O)[O-].CC(=O)[O-].CC(=O)[O-].[Cr+3]	-9.77%	
Oc1cc(Cl)cc(Cl)c1	7.46%	
O=Cc1ccc2c(c1)OCO2	22.8%	
O=CC=O	-7.42%	
CC[C@H](C)[C@H]1O[C@]2(C=C[C@@H]1C)C[C@@H]1C[C@@H](C/C=C(\C)[C@@H](O[C@H]3C[C@H](OC)[C@@H](O[C@H]4C[C@H](OC)[C@@H](NC)[C@H](C)O4)[C@H](C)O3)[C@@H](C)/C=C/C=C3\CO[C@@H]4[C@H](O)C(C)=C[C@@H](C(=O)O1)[C@]34O)O2		23.7 µM (active)
CCNP(=S)(OC)O/C(C)=C/C(=O)OC(C)C (stereo not given)	9.3%	
COc1cccc2c1cc([N+](=O)[O-])c1c(C(=O)O)cc3c(c12)OCO3	-12.9%	
COP(=O)(OC)OC(Br)C(Cl)(Cl)Br (stereo not given)		inactive
COP(=S)(OC)Oc1c(Cl)cc(C)cc1Cl	8.53%	
O=C(O)c1cccc(Cl)c1	4.45%	
Cc1c(F)c(F)c(COC(=O)C2C(/C=C(\Cl)C(F)(F)F)C2(C)C)c(F)c1F (stereo not given)	1.32%	
FC(F)(F)c1cccc(C2=CCN(CCc3ccc4ccccc4c3)CC2)c1	-0.24% [at 28.3 µM]	
C=CC(=O)OCC(C)O (stereo not given)	12.4%	
